The whole screen tested about 310,000 compounds, of which about 14,000 (4.5%) showed an effect of 50% or more. The effect is printed as a negative number. The entries come from a sample that favours strong results as a whole.
What follows are compounds tested against human ether-à-go-go-related gene (hERG) potassium channel (human, UniProt Q12809) (assay: primary screen, population patch clamp on CHO cells stably expressing hERG; higher = less effect of the substance).
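Also: peak tail current of the secondary pulse compared with the same well before compound.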

human ether-à-go-go-related gene (hERG) potassium channel, sequence (Q12809 whole entry, looked up): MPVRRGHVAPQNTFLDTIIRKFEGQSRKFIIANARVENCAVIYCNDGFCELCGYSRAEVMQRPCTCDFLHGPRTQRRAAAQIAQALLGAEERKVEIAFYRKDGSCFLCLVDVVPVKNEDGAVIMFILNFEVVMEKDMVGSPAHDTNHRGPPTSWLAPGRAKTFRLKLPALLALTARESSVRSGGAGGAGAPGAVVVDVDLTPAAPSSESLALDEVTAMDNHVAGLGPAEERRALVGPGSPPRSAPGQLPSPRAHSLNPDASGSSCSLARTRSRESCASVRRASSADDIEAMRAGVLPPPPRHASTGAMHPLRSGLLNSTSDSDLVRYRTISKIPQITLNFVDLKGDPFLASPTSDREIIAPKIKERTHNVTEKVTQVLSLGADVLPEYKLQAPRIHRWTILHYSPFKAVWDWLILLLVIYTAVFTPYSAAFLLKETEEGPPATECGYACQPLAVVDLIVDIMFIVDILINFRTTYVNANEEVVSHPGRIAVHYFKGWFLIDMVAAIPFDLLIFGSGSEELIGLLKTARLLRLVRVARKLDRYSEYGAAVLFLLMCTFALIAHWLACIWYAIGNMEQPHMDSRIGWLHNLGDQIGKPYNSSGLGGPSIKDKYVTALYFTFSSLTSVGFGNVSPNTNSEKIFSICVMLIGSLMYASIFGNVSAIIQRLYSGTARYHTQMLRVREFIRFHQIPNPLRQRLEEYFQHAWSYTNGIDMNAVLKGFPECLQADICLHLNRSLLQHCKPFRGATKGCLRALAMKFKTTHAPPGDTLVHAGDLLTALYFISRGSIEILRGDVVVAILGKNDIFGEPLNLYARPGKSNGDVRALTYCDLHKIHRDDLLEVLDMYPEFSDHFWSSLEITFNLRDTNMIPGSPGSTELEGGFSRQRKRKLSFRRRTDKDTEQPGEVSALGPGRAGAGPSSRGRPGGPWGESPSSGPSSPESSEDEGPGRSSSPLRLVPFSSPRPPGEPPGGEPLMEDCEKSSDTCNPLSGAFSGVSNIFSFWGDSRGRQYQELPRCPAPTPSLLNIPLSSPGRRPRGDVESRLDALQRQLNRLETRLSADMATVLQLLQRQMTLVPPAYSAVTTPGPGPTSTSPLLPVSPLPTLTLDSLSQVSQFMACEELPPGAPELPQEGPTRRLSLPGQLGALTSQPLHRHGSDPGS

| Structure (SMILES) | hERG current change (%, negative = inhibition) at 10uM |
| --- | --- |
| COc1ccccc1N(CC(=O)N1CCCC1)S(=O)(=O)c1ccc(C)cc1 | 5.18% |
| CCN1C(=O)C(CC(=O)Nc2ccc(F)cc2)N(Cc2cccs2)C1=S (stereo not drawn) | -48.9% |
| CC1(C)Cc2nc(N3CCOCC3)c(C#N)cc2CO1 | 7.25% |
| COc1cccc(OCc2cc(C(=O)N(C)Cc3nc4ccccc4[nH]3)no2)c1 | -37.1% |
| COCCCNC(=O)CSC1=Nc2ccccc2C2=NC(c3ccccc3)C(=O)N12 (stereo not drawn) | -22.2% |
| CCOC(=O)c1[nH]c(C)c(C(=O)N2CCN(c3cccc(Cl)c3)CC2)c1C | -13.8% |
| NC(=S)Nc1cccc2cnccc12 | 1.4% |
| C/C(=N\NC(=O)c1nc2ccccn2c1C)c1cc2ccccc2o1 | -63% |
| Cc1cccc(C(=O)Nc2ccccc2SCC2CSc3nc4ccccc4c(=O)n32)c1 (stereo not drawn) | -80.4% |
| O=C(N[C@@H](Cc1ccccc1)c1nc2ccccc2[nH]1)c1cc([N+](=O)[O-])ccc1Cl | -28% |
| COc1ccc(C/C(C)=N/NC(=O)c2cc(C)oc2C)cc1 | 4.56% |
| O=C(Nc1nc2ccc(F)cc2s1)C1CC(=O)N(c2ccc3c(c2)OCCO3)C1 (stereo not drawn) | -8.48% |
| N=C(N)c1c(O)n(C2CCCCC2)c(=O)n(C2CCCCC2)c1=O | 18.5% |
| CC(CCc1ccc(O)cc1)N(C)CCc1ccccc1 (stereo not drawn) | -62.2% |
| COCCCNC(=O)CCc1nc(-c2ccccc2)no1 | 9.36% |
| CC1=CC(C)(C)N(C(=O)CSc2nnc(N)s2)c2ccccc21 | 6.19% |
| O=C(/C=C/c1ccccc1)Nc1ccc(CN2CCOCC2)cc1 | -62.5% |
| CCOC(=O)c1c(NC(=O)c2ccc(Br)o2)sc2c1CCCC2 | -9.78% |
| Cc1ccc(CSCCNC(=O)CN(c2cc(C)ccc2C)S(C)(=O)=O)cc1 | -23.5% |
| COc1cc(C(=O)Nc2nc(-c3ccc(C)cc3)cs2)ccc1OCC(=O)N1CCOCC1 | -18.9% |
| CC[n+]1c(/C=C/N(C)c2ccccc2)oc2ccccc21.O=S(=O)([O-])CCO | 0.826% |
| CCOCC(=O)Nc1cc(-c2cn3cccnc3n2)ccc1C | 6.69% |
| C/C(=N\NC(=S)Nc1ccc(F)cc1)C1CC1 | -26.7% |

| Structure (SMILES) | hERG current change (%, negative = inhibition) at 10uM |
| --- | --- |
| O=P(C(=Nc1ccc(Cl)cc1)N1CCOCC1)(N1CCOCC1)N1CCOCC1 | -17.6% |
| CCCCC(c1nnnn1C1CCCC1)N1CCN(C(=O)c2ccco2)CC1.Cl (stereo not drawn) | -47% |
| Cc1cc(C(F)(F)F)nn1CC(=O)Nc1ccc2c(c1)OCO2 | -2.91% |
| CCOc1ccc(Nc2nc(N)c([N+](=O)[O-])c(N3CCN(C)CC3)n2)cc1 | -48.3% |
| Cn1c2ccccc2c2cc(/C=C(\NC(=O)c3ccccc3)C(=O)O)ccc21 | 9.22% |
| CCOC(=O)CSc1nc(C)c2ccccc2n1 | 0.921% |
| CSc1ccc(CN(C)C(=O)c2cc3ccccc3o2)cc1 | 21.2% |
| CC(=O)NN1C(=O)/C(=C2/Sc3ccc(Cl)cc3N2C)SC1=S | 10.6% |
| COc1cc2c(C(=O)OCCN(C)C)c(CSc3ccccc3)n(C)c2cc1Br | 5.67% |
| Cc1ccc(NC(=S)N(CCN(C)C)Cc2cc3cccc(C)c3[nH]c2=O)cc1 | -55.6% |
| O=C(Nc1ccc2nsnc2c1)N1CCCCC1 | 22.2% |
| CN(/N=C/c1c[nH]c2ccccc12)c1cnn(-c2ccc(F)c(Cl)c2)c(=O)c1Cl | -5.66% |
| OC(CSc1c(Cl)cccc1Cl)CN1CCN(c2ccc(F)cc2)CC1 (stereo not drawn) | -40.3% |
| OC1(c2ccccc2F)CCN(Cc2nnnn2CCc2ccccc2)CC1 | 30.9% |
| COc1cc(/C=C(\C#N)C(=O)Nc2ccccc2F)ccc1OCCN1CCOCC1 | -64.6% |
| CC(=O)N1CCc2cc(S(=O)(=O)CCC(=O)N3CCN(c4ccccc4)CC3)ccc21 | 7.15% |
| Cc1ccc(N2CC(C(=O)OCC(=O)c3ccc[nH]3)CC2=O)cc1 (stereo not drawn) | -24.2% |
| COc1cccc(OC)c1OCCCCN1CCC(Cc2ccccc2)CC1.O=C(O)C(=O)O | -81.9% |
| C/C(=N\NC(=O)c1nc2ccccn2c1C)c1ccco1 | -1.34% |
| O=C(NCc1ccccc1)Nc1cccn(Cc2ccccc2)c1=O | 10.4% |
| CCOC(=O)N1CCC(NC(=O)c2cccc3c2C(=O)N(CCOC)C3)CC1 | -1.34% |
| O=C(CSc1nnc(-c2cccnc2)n1Cc1ccco1)c1ccc(Cl)cc1 | -63.6% |
| O=C(O)Cn1c(=O)c2c3c(sc2n(Cc2ccccc2)c1=O)CCCC3 | 16.6% |

| Structure (SMILES) | hERG current change (%, negative = inhibition) at 10uM |
| --- | --- |
| CCCCOc1ccc(NC(=O)CN2CCN(Cc3ccccc3)CC2)cc1 | -49.4% |
| CCOc1ccccc1N(C)C(=O)CCS(=O)(=O)c1ccc2c(c1)NC(=O)CO2 | 5.58% |
| Cc1ccc(CN2CCN(Cc3cnc(C)[nH]3)CC2CCO)cc1 (stereo not drawn) | 10.8% |
| Cc1cc(C)nc(N(C#N)CC(=O)N2CCC(C(N)=O)CC2)n1 | 20.1% |
| N/C(=N\OC(=O)COc1ccc(Br)cc1)c1cccnc1 | -3.21% |
| O=C(Nc1ccc(Cl)cc1)N1CCCN(c2ccc(C(F)(F)F)cc2[N+](=O)[O-])CC1 | 4.29% |
| CCCc1cnc(N2CCN(C(=O)c3ccccc3)CC2)nc1 | -57.1% |
| O=c1[nH]c(=O)n(Cc2ccco2)c(O)c1C=NCc1ccco1 | 3.46% |
| CN(C)CCCNCCCNC(=O)/C=N/O | 10.2% |
| O=C(Cn1nc(Cc2cccnc2)c2ccccc2c1=O)NCc1ccc2c(c1)OCO2 | -25.8% |
| CN1C(CC(=O)Nc2ccc(Br)cc2)c2ccccc2CC1(C)C (stereo not drawn) | -38.2% |
| Cc1cccc(NC(=S)NCCc2c[nH]c3ccccc23)c1 | -4.25% |
| O=C(c1ccccc1[N+](=O)[O-])N1CCCC(C(=O)N2CCCCCC2)C1 (stereo not drawn) | 10.6% |
| O=C(NCc1ccccc1Cl)c1ccc2c(=O)n(CC3CCCO3)c(=S)[nH]c2c1 (stereo not drawn) | 10.1% |
| O=C(c1ccc(CN2CCc3ccccc3C2)cc1)N1CCCCC1 | -9.72% |
| CC(NC(=O)C(=O)NCCN1CCN(C(=O)c2ccc([N+](=O)[O-])cc2)CC1)c1ccccc1 (stereo not drawn) | -75.1% |
| O=C(Nc1ccc(-n2cnnn2)cc1)C1CCCN1C(=O)Nc1ccc(Br)cc1 (stereo not drawn) | -79.9% |
| COc1ccc(OCc2nn3c(-c4ccco4)nnc3s2)cc1 | -36.6% |
| Cl.Nc1nc(N2CCCCC2)nc2ccccc12 | -45.8% |
| O=C(N/C(=C\c1ccc(Cl)cc1)C(=O)N1CCOCC1)c1ccco1 | -31.4% |
| Nc1c(C(=O)N2CCCC2)sc2nc(-c3ccccc3)ccc12 | -70.7% |
| Cc1ccc(CNC(=O)C(c2ccccc2)c2ccccc2)cc1 | -64% |
| COC(=O)c1cccc(NC(=O)CSc2nnc(COc3ccc(C#N)cc3)n2-c2ccccc2)c1 | -73.5% |

| Structure (SMILES) | hERG current change (%, negative = inhibition) at 10uM |
| --- | --- |
| COc1ccc(Cc2nc3ccc(C(=O)NCCSC)cc3o2)cc1 | 6.36% |
| COc1ccc(N(C(=O)c2ccco2)S(=O)(=O)c2cc(OC)ccc2OC)cc1 | -19.3% |
| CC1CCCN(CCCOc2ccc([N+](=O)[O-])cc2)C1.O=C(O)C(=O)O (stereo not drawn) | -74.7% |
| Cc1ccc(/C=C(\NC(=O)c2ccccc2)C(=O)NC2CCN(Cc3ccccc3)CC2)o1 | -55.5% |
| COc1ccc(N2CC(C(=O)Nc3nc4ccc(OC)cc4s3)CC2=O)cc1 (stereo not drawn) | -58.8% |
| Cc1ccccc1C(=O)N=c1c(C#N)cc2c(=O)n3cccc(C)c3nc2n1Cc1ccco1 | -46.2% |
| CCN(CC)CCCNC(=O)C1c2ccccc2C(=O)N(C)C1c1ccc(OC)cc1 (stereo not drawn) | 6.8% |
| CSc1nnc(SCC#N)s1 | 8.95% |
| CCn1c(SCC(=O)N2CCN(c3ccccc3)CC2)nnc1-c1c[nH]c2ccccc12 | -53.6% |
| Cc1ccc(Nc2nnc(SCc3cc(=O)n4cc(C)ccc4n3)s2)cc1 | -36.6% |
| Cc1ccc(S(=O)(=O)N2CCOC2CNC(=O)C(=O)NCc2ccccc2)cc1 (stereo not drawn) | -10.3% |
| CC(=O)c1c(C)oc2ccc(OCc3ccccc3)cc12 | 0.181% |
| Cn1c(SCC(=O)Nc2ccc(F)cc2)nnc1C1CC1 | 4.27% |
| CCCOc1ccc(-c2nc(N3CCN(C)CC3)c3ccccc3n2)cc1 | -21.6% |
| O=C(Nc1ccc(Cl)cc1Cl)c1csc(-c2cccnc2)n1 | -1.42% |
| Clc1ccccc1-c1nnc(-c2ccccc2Cl)o1 | -2.56% |
| CC(=O)Nc1ccc(NS(=O)(=O)C(F)(F)F)cc1 | 31.2% |
| CCCc1cc(C(=O)NC(C)C2CCCO2)cs1 (stereo not drawn) | 7.72% |
| CCn1c(COc2cccc(C)c2)nnc1SCC(=O)Nc1cccc(C(=O)OC)c1 | -2.45% |
| O=C(Nc1ccc(Cc2ccncc2)cc1)c1ccc(Br)o1 | -35.8% |
| CC1=CC(=O)CC(C)(C)C1(O)/C=C/C(C)=C/C(=O)O (stereo not drawn) | 5.43% |
